# In PubChem BioAssay (Tox21):
# Inconclusive results are not listed. A call without a number means that no potency is given here. Activity calls are given as the source filed them. Calls follow the shape of the dose curve; as a rule, active = well fitted cell-killing curve with a large enough effect in the repeat runs; inconclusive = weak or mixed curves, or effect the other way; inactive = flat fitted curve, though single readings scatter.
# Assay: cAMP Responsive Elements (CRE) small molecule agonists, cell-based qHTS assay: qHTS cell viability counter screen (AID 2060914); also: nearly all actives have a fitted effect of over 50% in size
# Conditions: CRE-bla HEK293T viability, CellTiter-Glo luminescence, 5 h; series mostly up to 92.4 µM
# In short: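 In the same wells as the reporter read, viability of CRE-bla HEK 293T cells was quantified by CellTiter-Glo luminescence after a 3 h compound exposure.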
# Potency is read from the fitted curve at half-maximal effect.
row,Structure (SMILES),Potency
1,CN1C(=O)OC(C)(C)C1=O,inactive
2,CCCCCC#CC(=O)OC,inactive
3,CC1CCCC(=O)C1=O (configuration not stated),inactive
4,CC1=Nc2ccccc2C1(C)C,inactive
5,CCCCCCCCCCCCCCCCCC(=O)OCCCCCCCCCCCCCC(C)C,inactive
6,CC(N)CCCC(C)(C)O (configuration not stated),inactive
7,CO[C@H]1C=CO[C@@]2(C)Oc3c(C)c(O)c4c(O)c(c5c(c4c3C2=O)=NC2(CCN(CC(C)C)CC2)N=5)NC(=O)/C(C)=C\C=C/[C@H](C)[C@H](O)[C@@H](C)[C@@H](O)[C@@H](C)[C@H](OC(C)=O)[C@@H]1C,inactive
8,CCN(Cc1cccc(S(=O)(=O)O)c1)c1ccc(C(=C2C=CC(=[N+](CC)Cc3cccc(S(=O)(=O)O)c3)C=C2)c2ccccc2S(=O)(=O)[O-])cc1,38.7 µM (active)
9,CCCCCCC(O)CCCCCCCCCCC(=O)OC (configuration not stated),inactive
10,Cc1cccc(CN2CCN(C(c3ccccc3)c3ccc(Cl)cc3)CC2)c1 (configuration not stated),inactive
11,O=C(/C=C/c1ccc([N+](=O)[O-])cc1)c1ccccc1,inactive
12,CNC(=O)c1cnn(-c2nc(N)c3ncn([C@@H]4O[C@H](CO)[C@@H](O)[C@H]4O)c3n2)c1,inactive
13,O=CC(=O)c1ccccc1,inactive
14,COc1ccc(/C=C/S(=O)(=O)NC(=O)c2ccc(C)cc2Cl)cc1,inactive
15,CC(C)CC(=O)CC(C)CC(C)C (configuration not stated),inactive
16,COCCOC(=O)C1=C(C)NC(C)=C(C(=O)OC/C=C/c2ccccc2)C1c1cccc([N+](=O)[O-])c1 (configuration not stated),inactive
17,CC(O)(c1ccc(Cl)cc1)c1ccc(Cl)cc1,inactive
